From the supplement of paper PMC13392028
The full ranking holds about 4,100 sequences; the median of “RBNS R-value (6-mer enrichment in protein-bound RNA vs input library)” is about 0.99, and the highest 2% start at about 1.4. Shown is part of a subset that was picked to be rich in the highest values.

System: PfIESI-1 RRM domain (Plasmodium falciparum ortholog aa 875-1232, GST fusion)
Experiment: RBNS R-value (6-mer enrichment in protein-bound RNA vs input library) (ratio); higher = stronger binding preference; the methods of the paper give 50 / 100 / 500 nM protein instead
Experimental: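 RNA Bind-n-Seq: recombinant GST-tagged IESI-1 RRM domain was incubated at room temperature with a random 40-nt in vitro transcribed RNA library at 250, 500 or 1000 nM protein. Bound RNA was pulled down on glutathione beads and sequenced. R-value is the enrichment of each 6-mer in the bound RNA relative to the input library. Each 6-mer sits inside the random 40-mer context, not as an isolated oligo. Values are replicate 1 only.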

Sequence | RBNS R-value (protein concentration: 250 nM) | RBNS R-value (protein concentration: 500 nM) | RBNS R-value (protein concentration: 1000 nM)
AUGCGG | 1.02 | 1.01 | 1.01
UUAUAA | 0.747 | 0.809 | 0.749
GAUGCC | 1.57 | 1.46 | 1.39
UGAGAA | 1.33 | 1.39 | 1.34
UGAGAC | 1.16 | 1.17 | 1.15
AGGAUG | 1.1 | 1.1 | 1.12
GAAUGU | 0.918 | 1.01 | 0.982
UGCUAC | 0.931 | 0.87 | 0.895
CUCAAC | 0.907 | 0.891 | 0.925
AGGACA | 1 | 1.03 | 1.04
UGAUGC | 2.31 | 2.42 | 1.91
AUUUGG | 1.1 | 1.17 | 1.06
GUGUGG | 0.869 | 0.812 | 0.921
GCACGA | 1.08 | 1.09 | 1.1
GAUACG | 1.1 | 1.13 | 1.09
ACUGAC | 1.04 | 1.03 | 1.04
CCGGGA | 1.4 | 1.21 | 1.27
CAUUUG | 1.03 | 1.08 | 1.04
CAUUAG | 0.827 | 0.851 | 0.841
AAAAAC | 1.13 | 1.3 | 1.2
CAAAGA | 1.13 | 1.21 | 1.2
UAUGUA | 0.792 | 0.805 | 0.771
GCGAUU | 1.23 | 1.24 | 1.15

Sequence | RBNS R-value (protein concentration: 250 nM) | RBNS R-value (protein concentration: 500 nM) | RBNS R-value (protein concentration: 1000 nM)
CGAUGU | 1.13 | 1.16 | 1.09
CGAGUC | 1.09 | 1.04 | 1.06
ACCUGG | 1.19 | 1.11 | 1.17
CUCUCU | 0.881 | 0.796 | 0.867
GCCUGA | 1.45 | 1.4 | 1.32
UUCAUC | 0.934 | 0.912 | 0.924
CUAACC | 0.953 | 0.903 | 0.903
CAUGUG | 0.924 | 0.964 | 0.964
AAUUGU | 0.865 | 0.926 | 0.948
GAUGUA | 1.25 | 1.39 | 1.2
GAUUGU | 1.04 | 1.04 | 0.998
AGAUUU | 1.17 | 1.26 | 1.16
GCCCGA | 1.52 | 1.34 | 1.36
AUUAGU | 0.821 | 0.901 | 0.849
CACCUG | 1.41 | 1.3 | 1.29
AUGUGC | 1.04 | 1.07 | 1
ACGAGU | 1.04 | 1.06 | 1.02
GCACGG | 1.02 | 0.986 | 1.05
CUUAGC | 0.907 | 0.84 | 0.885
ACUGAU | 1.89 | 2.06 | 1.65
AUGUAG | 0.952 | 1.04 | 0.956
GAUGGC | 1.85 | 1.82 | 1.48
GCUGAU | 1.77 | 1.76 | 1.47

Sequence | RBNS R-value (protein concentration: 250 nM) | RBNS R-value (protein concentration: 500 nM) | RBNS R-value (protein concentration: 1000 nM)
ACAACG | 0.949 | 0.979 | 0.966
GAUUGG | 1.37 | 1.37 | 1.25
GAUGUU | 1.47 | 1.53 | 1.31
AUGAAU | 1.08 | 1.18 | 1.04
CCCCGA | 1.37 | 1.23 | 1.31
UAAUCC | 0.907 | 0.864 | 0.872
GCCUGG | 1.12 | 1.05 | 1.15
CCCUGG | 1.17 | 1.09 | 1.15
GUAUCA | 0.785 | 0.812 | 0.852
UGAUUU | 3 | 3.23 | 2.3
CCGAUU | 1.34 | 1.3 | 1.23
CUAUCU | 0.826 | 0.759 | 0.772
CUGAUG | 2.47 | 2.58 | 1.97
AAAUGC | 0.994 | 1.07 | 1.05
ACUUGC | 1.02 | 0.979 | 1.01
UGGGUC | 0.985 | 0.933 | 1.01
GGAUAG | 1.02 | 0.975 | 0.995
AAGGUA | 0.941 | 1.01 | 0.987
ACGAUG | 1.33 | 1.38 | 1.21
CAAUGC | 0.943 | 0.936 | 0.955
UUUGAC | 1.17 | 1.15 | 1.12
GUUGAC | 1.01 | 0.99 | 1.02
UUAUGC | 0.832 | 0.799 | 0.831

Sequence | RBNS R-value (protein concentration: 250 nM) | RBNS R-value (protein concentration: 500 nM) | RBNS R-value (protein concentration: 1000 nM)
GGUGAA | 0.997 | 1.06 | 1.06
UACCGA | 1.01 | 0.978 | 0.96
GCUGAC | 1.07 | 1.02 | 1.07
UAAAAC | 0.916 | 1.05 | 0.979
GAGUCA | 0.969 | 0.989 | 0.99
AACAGG | 0.999 | 1.07 | 1.06
GCCCGG | 1.38 | 1.2 | 1.31
UGUCAC | 0.945 | 0.963 | 0.96
AUAUGA | 1.1 | 1.23 | 1.07
GAUCGU | 0.85 | 0.817 | 0.886
CUCCCU | 0.934 | 0.873 | 0.909
UUUAAG | 0.833 | 0.879 | 0.837
GGUCUU | 0.91 | 0.864 | 0.932
GAACUU | 0.955 | 0.971 | 0.985
CGGUCA | 0.933 | 0.898 | 0.979
AGCGUA | 0.911 | 0.94 | 0.898
UCGACU | 0.956 | 0.919 | 0.936
AGUCCC | 1.01 | 0.956 | 1.01
AUUCUG | 1.19 | 1.22 | 1.1
UUUUUG | 1.18 | 1.26 | 1.16
UAUGCA | 0.846 | 0.862 | 0.85
GAUGAA | 1.88 | 2 | 1.59
CCUUGA | 1.46 | 1.37 | 1.32

Sequence | RBNS R-value (protein concentration: 250 nM) | RBNS R-value (protein concentration: 500 nM) | RBNS R-value (protein concentration: 1000 nM)
CUACAU | 0.824 | 0.777 | 0.777
AAUUUC | 1.06 | 1.11 | 1.05
GCAGGU | 1.01 | 0.998 | 1.07
GUUCCU | 1.02 | 0.962 | 1.01
GCGAUG | 1.37 | 1.39 | 1.28
GAUGAC | 1.8 | 1.8 | 1.51
AACGUG | 0.922 | 0.984 | 0.974
AUUUGA | 1.45 | 1.59 | 1.34
AAAGAU | 1.06 | 1.19 | 1.11
CCUGCG | 1.1 | 1.05 | 1.1
GUGAUG | 2.02 | 2.17 | 1.72
UGUAAU | 0.85 | 0.907 | 0.853
CGAUCC | 1.08 | 1.01 | 1.06
CGAGAC | 1.23 | 1.2 | 1.18
UGAUAU | 1.5 | 1.69 | 1.38
AUGAGA | 1.23 | 1.31 | 1.23
GAUGCA | 1.39 | 1.42 | 1.29
GGCAUU | 1.01 | 0.953 | 0.972
GGAUAC | 1.01 | 0.991 | 0.995
CCCGGC | 1.27 | 1.14 | 1.24
AACCAA | 0.985 | 1.04 | 1.01
GUGUCA | 0.85 | 0.872 | 0.887
UGAUAG | 1.87 | 2.08 | 1.65

Sequence | RBNS R-value (protein concentration: 250 nM) | RBNS R-value (protein concentration: 500 nM) | RBNS R-value (protein concentration: 1000 nM)
ACCCGC | 1.29 | 1.17 | 1.23
CUCCUA | 0.889 | 0.834 | 0.858
UAUUUA | 0.769 | 0.744 | 0.736
CAGAUA | 0.988 | 1.03 | 0.99
CGUUCA | 0.9 | 0.886 | 0.924
AGAUGA | 1.49 | 1.55 | 1.34
AGUAAA | 0.862 | 1.01 | 0.909
UUAUUA | 0.766 | 0.749 | 0.734
ACUUAC | 0.815 | 0.767 | 0.76
CAUUAA | 0.748 | 0.797 | 0.751
CGAUCG | 0.905 | 0.881 | 0.937
GCACUA | 0.903 | 0.86 | 0.892
GAUUGA | 1.61 | 1.69 | 1.43
ACCUGA | 1.51 | 1.48 | 1.37
GGGAUG | 1.12 | 1.08 | 1.09
UAUGUG | 0.854 | 0.869 | 0.848
UUCGUU | 0.853 | 0.817 | 0.9
GAAUGA | 1.47 | 1.55 | 1.36
AAUAAU | 0.738 | 0.867 | 0.789
UAUGGG | 0.895 | 0.916 | 0.918
GAGAGA | 1.26 | 1.29 | 1.28
GGCCCG | 1.26 | 1.11 | 1.23
UGAAAA | 1.16 | 1.3 | 1.22

Sequence | RBNS R-value (protein concentration: 250 nM) | RBNS R-value (protein concentration: 500 nM) | RBNS R-value (protein concentration: 1000 nM)
GAUUCC | 1.51 | 1.47 | 1.38
GAUAGA | 1.21 | 1.3 | 1.18
GAUGGG | 1.47 | 1.46 | 1.34
AAUUGA | 1.37 | 1.52 | 1.31
GACCCA | 1.15 | 1.12 | 1.14
AAAUGA | 1.42 | 1.6 | 1.38
AAUGCG | 0.939 | 0.968 | 0.95
AUUUGU | 0.92 | 0.975 | 0.913
AGGAUU | 1.04 | 1.06 | 1.06
CAGAAC | 1.11 | 1.13 | 1.13
ACCCCG | 1.29 | 1.16 | 1.25
ACUUGU | 0.921 | 0.923 | 0.962
AGGUAA | 0.909 | 0.998 | 0.997
GCAUCC | 1.14 | 1.06 | 1.11
AAAAAA | 1.25 | 1.51 | 1.36
AUGGCA | 1.28 | 1.26 | 1.16
AGUCAA | 0.859 | 0.93 | 0.933
UCCCGA | 1.2 | 1.12 | 1.14
CCCUCU | 0.993 | 0.894 | 0.949
GAGGCC | 1.15 | 1.07 | 1.13
AAAGCU | 0.98 | 1.05 | 1.03
AGGCGG | 1.02 | 0.987 | 1.05
AAAAUA | 0.851 | 1.05 | 0.927

Sequence | RBNS R-value (protein concentration: 250 nM) | RBNS R-value (protein concentration: 500 nM) | RBNS R-value (protein concentration: 1000 nM)
UCGAGA | 1.26 | 1.23 | 1.22
CUGACA | 1.13 | 1.11 | 1.11
GAUGAU | 2.43 | 2.58 | 1.9
UCUUGA | 1.3 | 1.32 | 1.25
CUUAUA | 0.758 | 0.723 | 0.711
UUGAUU | 2.69 | 2.96 | 2.18
CGAUCA | 0.917 | 0.906 | 0.977
GACCUC | 1.02 | 0.989 | 1.03
GUCGAG | 0.954 | 0.931 | 0.991
CCUUGC | 1.16 | 1.03 | 1.09
GUAUUG | 0.976 | 0.938 | 0.944
CUGCGG | 1.03 | 0.975 | 1.05
UAUGAU | 1.95 | 2.17 | 1.61
AAUUCC | 1.16 | 1.15 | 1.16
AGUAGA | 1.01 | 1.08 | 1.05
CCGGGU | 1.19 | 1.08 | 1.17
AGAGUC | 1.01 | 1.03 | 1.05
AGUACG | 0.91 | 0.935 | 0.91
CACCCG | 1.67 | 1.33 | 1.41
AAUGCU | 0.913 | 0.938 | 0.914
CCUGAA | 1.17 | 1.17 | 1.18
AAUGUA | 0.778 | 0.871 | 0.819
CUUAAG | 0.818 | 0.849 | 0.846
